# An excerpt weighted towards active compounds, which were near 3.7% of everything screened.
# p53 reactivator: qHTS assay for re-activators of p53 using a Luc reporter; H1299 p53-A138V BP100-luciferase reporter, luminescence, 24 h; Potency, µM (doses to about 92.2 µM), without a hit: top-dose activity change, positive = activation, most hits filed as activators; hit rate 0.063% among 320,000; note: potency is the fitted concentration of half-maximal effect; % of control where 0% means no effect; nearly all actives have a fitted effect of over 45% in size
#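 p53-null H1299 cells stably carrying temperature-sensitive p53-A138V and a BP100-luciferase reporter were pinned with compounds (4-point, 1:5 series) and held 24 hrs at 37 deg C. Luminescence was read 10 min after detection reagent.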
# A549 tox: Nrf2 qHTS screen for inhibitors: counterscreen for cytotoxicity; A549 ARE-Fluc cells, CellTiter-Fluor viability, 18-24 h; Potency, µM (titrated, usually from 46 µM), for the others: at the highest dose activity change, negative = cytotoxicity, actives largely listed as inhibitors; hit rate 0.16% among 390,000; AID 504648, 2011; note: potency is the fitted concentration of half-maximal effect; % is set by controls: 0 for no effect and ±100 for the full control effect
#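 A549 ARE-Fluc cells in 5% FBS OPTI-MEM, 5000 cells/well, rested 2 h then exposed to compounds in concentration-response for 18-24 h at 37 °C. Viability by CellTiter-Fluor fluorescence (Ex 405/Em 525) after 30 min; luciferase luminescence (BugLite, 15 min, RT) read afterwards.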
# Nrf2 block: Nrf2 qHTS screen for inhibitors | A549 ARE-Fluc reporter, luciferase luminescence, 18-24 h | Potency, µM (series often up to 46 µM), without a hit: at the top dose activity change, negative = inhibition, actives largely listed as inhibitors | hit rate 2.1% among 360,000 | AID 504444, 2011; note: potency is the fitted concentration of half-maximal effect; % is set by controls: 0 for no effect and ±100 for the full control effect; nearly all actives have a fitted effect of over 60% in size
#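 Quantitative HTS in A549 cells stably bearing an antioxidant response element-firefly luciferase construct. Inhibition of Nrf2-driven transcription was scored by luminescence after 18-24 h of compound exposure at 37 °C.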
# ClpP mod: qHTS Assay for Activators of ClpP; ATP-dependent Clp protease proteolytic subunit (Bacillus subtilis (strain 168)), P80244; purified B. subtilis ClpP, FRET peptide cleavage, 20 min; Potency, µM (titrated, usually from 57.5 µM), without a hit: top-dose activity change, negative = active; hit rate 1.9% among 340,000; active = well fitted falling curve with a large enough effect; inconclusive = small, poorly fitted or top-dose-only effect; inactive = no such curve, though single readings can be large or run the other way; note: potency is the fitted concentration of half-maximal effect; the source files actives as falling curves though it sought activators and does not explain the sign; nearly all actives have a fitted effect of over 65% in size
# Target sequence (P80244 whole entry, looked up): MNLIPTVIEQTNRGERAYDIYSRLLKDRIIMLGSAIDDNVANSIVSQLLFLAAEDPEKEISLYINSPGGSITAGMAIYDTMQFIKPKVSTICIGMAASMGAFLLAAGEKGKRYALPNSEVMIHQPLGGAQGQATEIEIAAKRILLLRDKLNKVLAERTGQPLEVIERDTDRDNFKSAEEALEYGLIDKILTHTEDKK
#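 FRET quenching reversal measured ClpP activation: 10 microg/mL B. subtilis ClpP at pH 8 with the FRET-FV decapeptide, read at 430 nm after 320 nm excitation. The 20-min minus 0-min signal was scaled between DMSO/no-enzyme wells and ADEP (5.8 microM final).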
# Nrf2 ARE act: qHTS of Nrf2 Activators; AREc32 ARE-luciferase reporter (MCF7-derived line), luminescence, 24 h; Potency, µM (doses to about 46.1 µM), for inactives: at the top dose activation, hits mostly activators; hit rate 0.31% among 410,000; AID 624171, 2012; note: potency is the fitted concentration of half-maximal effect; % of control where 0% means no effect; nearly all actives have a fitted effect of over 65% in size
#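 Nrf2 activation is followed as ARE-luciferase induction in the AREc32 line after one day of compound treatment; luminescence is read with Steady-Glo.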
# miR-21 reporter: qHTS Assay for Modulators of miRNAs and/orActivators of miR-21 | HeLa miR-21 FLuc reporter, luciferase, 48 h | Potency, µM (top dose mostly 38.3 µM), for the others: top-dose activity change, positive = activation, usual class: activators | 340,000 tested, under 10 active | AID 2288, 2010;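 note: % of control where 0% means no effect; miR-21 action dims this reporter so a rising signal means less miR-21 action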
#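 HeLa miR-21-FLuc reporter line, endogenous miR-21; 2000 cells/well in DMEM/10% FBS; compound titration up to ~40uM final, 48 h, 37 degree Celsius; luciferase detection reagent, 15 min lysis, CCD luminescence.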
# * = called active by the depositor; ? = inconclusive; nt = not tested or not shown; [ ] = another dose, or the depositor's remark. Unless noted, calls come from the whole dose curve; as a rule, active = well fitted curve in the direction sought with a large enough effect; inconclusive = small, poorly fitted or top-dose-only effect, or another doubt; inactive = no such curve, though single readings can be large; an effect the other way counts as inactive or inconclusive.
SMILES,p53 reactivator,A549 tox,Nrf2 block,ClpP mod,Nrf2 ARE act,miR-21 reporter
Cc1ccc(N/C=C/C(=O)c2ccccc2)cc1Br,nt,-12%,?,-1%,11µM*,-62%
CNc1cc2c(cc1S(=O)(=O)Nc1ccc(C)c(C)c1)CCC(=O)N2,nt,4%,?,nt,nt,nt
COC(=O)NNC(=O)COc1ccc2ccccc2c1Br,-3%,12%,28%,25µM*,4%,-39%
CC1(c2nnnn2-c2ccc3c(c2)OCCO3)CCC(=O)N1CCc1c[nH]c2ccccc12 (stereo not given),nt,nt,nt,1%,0%,nt
COc1ccc(OCc2cc(=O)[nH]c3ccccc23)cc1,nt,-1%,-28%,16µM*,2%,-4%
O=C(NCC1CCN(Cc2ccccc2Cl)CC1)c1cc2ccc3cccnc3c2[nH]1,nt,-24%,?,3%,12%,-4%
O=C1NC[C@H](Cc2ccccc2)N(C[C@H]2CCCN2C[C@H](Cc2ccc(O)cc2)N2C[C@H](Cc3ccc(O)cc3)N(CC3CCCCCC3)C(=O)C2=O)C1=O,nt,5%,-3%,0%,5%,nt
COc1c(C(=O)Nc2ccc(Br)cn2)ccc2ccccc12,24%,0%,?,-17%,4%,-45%
COc1ccc(OC)c(NC(=O)c2cccn2-c2nnc(N3CCCCC3)s2)c1,nt,16%,?,-1%,11%,0%
Cc1nc2nc(-c3ccc(Cl)cc3Cl)nn2c(C)c1CCC(=O)Nc1ccc(F)cc1,nt,2%,?,-8%,-2%,11%
COc1cccc(CNC(=O)c2cc(-c3ccc(Cl)cc3)n[nH]2)c1,nt,9%,19%,0%,4%,-5%
COc1cccc(CN2C(=O)c3ccccc3Sc3ccc(C(=O)NCCc4ccc(C)cc4)cc32)c1,nt,-3%,-26%,-5%,0%,4%
COc1cccc(C(=O)N(Cc2sccc2C)C2CCS(=O)(=O)C2)c1 (stereo not given),nt,-7%,13%,3%,3%,-3%
COc1ccccc1-c1ccc(/C=C2\C=CC(=O)O2)o1,11%,1%,1%,nt,16µM*,0%
COc1cc(-c2nc(C(=O)NC3CCCCC3)cc3c2[nH]c2ccccc23)cc(OC)c1OC,nt,-8%,9.2µM*,5%,6%,18%
CN(CC(=O)Nc1ccccc1Br)C(=O)c1ccc(-c2ccc(Cl)cc2)o1,-1%,?,?,32µM*,5%,18%
COc1ccc(-c2csc(Nc3ncccc3C)n2)cc1,45µM*,-6%,?,-1%,4%,-11%
Cc1cccc(S(=O)(=O)C(C#N)c2nc3ccccc3nc2N2CC(C)OC(C)C2)c1 (stereo not given),nt,-23%,16µM*,-3%,0%,-10%
CCOC(=O)c1sc2ccccc2c1S(=O)(=O)Nc1ccc(N(C)C)cc1,nt,-2%,4%,1%,12%,-11%
CCOC(=O)C1CCCN(C(=O)CCC(=O)Nc2ccc3nc(N4CCOCC4)cc(C)c3c2)C1 (stereo not given),?,18%,?,8.9µM*,4%,-37%
O=C(Oc1ccccc1F)c1nc(SCc2ccccc2F)ncc1Cl,nt,0%,19%,-1%,-1%,1%
CCCCn1c(NC(=O)c2ccccc2Cl)c(C#N)c2nc3ccccc3nc21,5%,?,13µM*,-21%,3%,?
CCN1CCN(Cc2ccc(NC(=O)c3ccc(C)c(/C=C/c4cnc(Nc5cc(N6CCNCC6)nc(C)n5)cn4)c3)cc2C(F)(F)F)CC1,nt,?,18µM*,4%,-6%,?
CCC1(C)Cc2c(c(=O)n(-c3ccccc3)c3ncnc(N)c23)CO1 (stereo not given),-7%,0%,9%,16µM*,0%,-7%
CC(C)C[C@@H](COCc1ccc(Cl)cc1)N1CCN(C(=O)c2ccc(C(F)(F)F)cc2)CCC1=O,nt,nt,nt,2%,-1%,nt
SMILES,p53 reactivator,A549 tox,Nrf2 block,ClpP mod,Nrf2 ARE act,miR-21 reporter
COc1ccccc1NC(=O)c1c(C)cc(C)nc1SCC(=O)Nc1cccc(C)c1,nt,-17%,?,-5%,5%,15%
COc1ccc2oc3cc(C)[n+]([O-])c(-c4ccc(Br)cc4)c3c2c1,-3%,?,23µM*,-8%,0%,1%
Cc1cc2c(cc1S(=O)(=O)NCc1ccc(F)cc1)OCC(=O)N2,nt,-16%,-1%,1%,1%,-4%
CC(C)CCSc1nc(N)c(C#N)cc1C#N,-12%,?,nt,32µM*,11%,-15%
COCCCNC(=O)CSc1nc2ccccc2c(=O)n1Cc1ccc2c(c1)OCO2,5%,-11%,-16%,28µM*,-1%,7%
Cc1cccc(NC(=O)CSc2nc3sc(C)cc3c(=O)n2C)c1,nt,-9%,23µM*,nt,6%,nt
CCCSc1nc(N)nc(-c2cccs2)c1C#N,15%,0%,nt,25µM*,27%,-68%
COCCCNC(=O)CC(NS(=O)(=O)c1ccc(Cl)cc1)c1ccco1 (stereo not given),2%,-2%,nt,2%,0%,2%
Cc1ccc(CN2CCN(/N=C/c3sccc3C)CC2)c(C)c1,13%,5%,-16%,28µM*,0%,-5%
CC(C)NC(=O)C1CCC(Cn2c(=O)c3sccc3n(CC(=O)Nc3ccccc3)c2=O)CC1 (stereo not given),nt,-10%,?,-9%,0%,-5%
Cc1ccc(-c2nnc(NC(=O)c3ccc([N+](=O)[O-])o3)o2)c(C)c1,?,?,?,0%,7.1µM*,nt
O=C(NCC1CCCN1S(=O)(=O)c1cccs1)c1ccccc1 (stereo not given),-5%,-4%,?,-13%,-1%,nt
CC(=O)NC(Cc1ccc(Cl)cc1)C(=O)NCC(N)C(=O)c1ccccc1 (stereo not given),nt,nt,nt,0%,nt,nt
COc1ccc(-c2nnc3n2N=C(c2ccccc2OC)CS3)cc1OC,nt,-2%,-19%,nt,nt,nt
Cc1cc2c(c(N)n1)c(=O)oc1ccccc12,5%,-1%,-26%,40µM*,3%,-3%
COc1ccc(-c2cc(C(F)(F)F)n3nc(C(=O)O)nc3n2)cc1,-1%,0%,nt,-24%,0%,-5%
CCCCNC(=O)c1ccc2c(c1)NC(=O)C(CS(=O)(=O)Cc1ccc(F)cc1Cl)N2 (stereo not given),nt,0%,16%,40µM*,3%,-2%
Cc1ccc(Nc2ccc3cc(S(=O)(=O)N4CCC(C)CC4)ccc3n2)c(Cl)c1,nt,-18%,-8%,5%,0%,3%
O=C(Nc1ccc2c(c1)OCCO2)c1ccc2ccccc2n1,?,-10%,?,nt,7.9µM*,-44%

# Screening results from PubChem.
